# Where a name gives a salt, the structure may show the parent alone. Among all 1,500 compounds or so, about 30 (2%) showed activity.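 The calls were made as follows: active = robust z-score below -2; a few such results were not called.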 For the sample, actives were picked, then their nearest neighbours and some compounds at random.
# Test system: optoTopBP1 Flp-In 293 T-REx (HEK293) cells
# Assay: light-induced TopBP1 condensate (nuclear foci) count, plate-normalised robust z-score vs non-control wells; higher = more TopBP1 condensates (negative = condensation inhibitor), active = hit call of the paper
# Details: 10 µM; incubation time 2 h
row,SMILES,light-induced TopBP1 condensate (z-score)
1,CN(C)C(=N)NC(=N)N [Metformin hydrochloride],-0.726 (inactive)
2,CC(=O)O[C@@]12CO[C@@H]1C[C@H](O)[C@@]1(C)C(=O)[C@H](O)C3=C(C)[C@@H](OC(=O)[C@H](O)[C@@H](NC(=O)OC(C)(C)C)c4ccccc4)C[C@@](O)([C@@H](OC(=O)c4ccccc4)[C@H]21)C3(C)C [Docetaxel],-1.72 (inactive)
3,COc1ccccc1Oc1c(NS(=O)(=O)c2ccc(C(C)(C)C)cc2)nc(-c2ncccn2)nc1OCCO [Bosentan],0.343 (inactive)
4,CCCCC1=NC2(CCCC2)C(=O)N1Cc1ccc(-c2ccccc2-c2nnn[nH]2)cc1 [Irbesartan],-0.971 (inactive)
5,CNCC[C@@H](Oc1ccccc1C)c1ccccc1 [Tomoxetine hydrochloride],-1.4 (inactive)
6,COC(=O)Nc1nc2cc(C(=O)c3cccs3)ccc2[nH]1 [Nocodazole],-1.07 (inactive)
7,CC(C)(CO)[C@@H](O)C(=O)NCCCC(=O)O [Hopantenate calcium],0.00401 (inactive)
8,COc1cc(NS(=O)(=O)c2ccc(N)cc2)nc(OC)n1 [Sulfadimethoxine],0.224 (inactive)
9,O=C(O)CCNC(=O)c1ccccc1 [Betamipron],-0.17 (inactive)
10,CC(C)=C/C(C)=N/Nc1nncc2ccccc12 [Budralazine],-0.574 (inactive)
11,CC[N+]1(CC)CCC(=C(c2ccccc2)c2ccccc2)C1C (stereo unspecified) [Prifinium Bromide],1.11 (inactive)
12,CC(COc1ccccc1)NC(C)C(O)c1ccc(O)cc1 (stereo unspecified) [Isoxsuprine hydrochloride],-0.14 (inactive)
13,Cc1cccc(C)c1OCC(=O)N[C@@H](Cc1ccccc1)[C@@H](O)C[C@H](Cc1ccccc1)NC(=O)[C@H](C(C)C)N1CCCNC1=O [Lopinavir],0.599 (inactive)
14,CN[C@@H]1[C@H](O[C@H]2[C@H](O[C@H]3[C@H](O)[C@@H](O)[C@H](N=C(N)N)[C@@H](O)[C@@H]3N=C(N)N)O[C@@H](C)[C@]2(O)C=O)O[C@@H](CO)[C@H](O)[C@H]1O [Streptomycin sulfate],-0.213 (inactive)
15,CC(=O)[C@@]1(O)CC[C@H]2[C@@H]3C[C@H](C)C4=CC(=O)C=C[C@]4(C)[C@@]3(F)[C@@H](O)C[C@@]21C [Fluorometholone],-0.232 (inactive)
16,C[C@@H](O)[C@H]1C(=O)N2C(C(=O)O)=C(S[C@@H]3CN[C@H](CNS(N)(=O)=O)C3)[C@H](C)[C@H]12 [Doripenem monohydrate],1.08 (inactive)

# Source: the supplement of paper PMC12582362
